These results are taken from PubChem BioAssay (NCI).

The structures appear in SMILES notation. The panel holds about 83,000 compounds, 20% with a hit somewhere; the sample as a whole holds those more often.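 Results are percent growth after 48 hours of single-concentration exposure. 100 means growth as in untreated cells, lower positive values show inhibition; negative values down to -100 show cell death.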 A number with no mark means an inactive call. Activity calls are given as the source filed them. The calls were made as follows: active = growth percent below 10; inactive = the rest.

Common to all, as to assay: NCI-60 one-dose screen, 48 h (100 = growth as untreated, 0 = no growth, -100 = all killed)
For assay [1], the system named is SK-MEL-2 melanoma. The following applies: 10 µM unless noted.
The subject of assay [2] is EKVX NSCLC. The following applies: 10 µM unless noted.
For assay [3], the system named is SN12C renal. The following applies: 10 µM unless noted.
Assay [4] relates to TK-10 renal. The following applies: 10 µM unless noted.
Assay [5] deals with ACHN renal. The following applies: 10 µM unless noted.
In assay [6] the test system is CAKI-1 renal. The following applies: 10 µM unless noted.
The test system of assay [7] is A498 renal. The following applies: 10 µM.
Assay [8] concerns CCRF-CEM leukemia. The following applies: 10 µM unless noted.
For assay [9], the system named is RPMI-8226 leukemia. The following applies: 10 µM unless noted.
Assay [10] has as its system OVCAR-8 ovarian. The following applies: 10 µM unless noted.
Assay [11] deals with OVCAR-5 ovarian. The following applies: 10 µM unless noted.
Assay [12] deals with OVCAR-4 ovarian. The following applies: 10 µM unless noted.
Assay [13] concerns SK-OV-3 ovarian. The following applies: 10 µM unless noted.
For assay [14], the system named is IGROV1 ovarian. The following applies: 10 µM unless noted.
Assay [15] relates to OVCAR-3 ovarian. The following applies: 10 µM unless noted.
The subject of assay [16] is HS 578T breast. The following applies: 10 µM unless noted.
The test system of assay [17] is HL-60(TB) leukemia. The following applies: 10 µM unless noted.
In assay [18] the test system is MOLT-4 leukemia. The following applies: 10 µM unless noted.
Assay [19] relates to SR leukemia. The following applies: 10 µM unless noted.
The test system of assay [20] is UO-31 renal. The following applies: 10 µM unless noted.

For the molecule `N#CC1(C#N)C(c2ccc(N(CCCl)CCCl)cc2)OC23CCCCC2C1(C#N)C(=N)O3` (centres undefined), the growth in assay [1] was 122%; in [2] it was 108%; in [3], 69.1%; in assay [4], 91.9%; in assay [5], 50.2%; in [6], 55.8%. Moreover, the growth in assay [7] is 56.6%; in assay [8], 77%; in [9], 96.2%; in [10], 80.6%; in assay [11], 105%; in assay [12] it was 91.9%. The growth in [13] was 96.8%; in assay [14], 77%; in assay [15], 98.5%; in [16] it was 101%.
Turning to `CCOC(=O)CCC(NC(=O)C(Cc1ccc(N(CCCl)CCCl)cc1)NC=O)C(=O)OCC` (centres undefined), the growth was -64.3% (active) in [1]; 55.4% in assay [2]; 3.28% (active) in assay [3]; 111% in assay [4]; -33.9% (active) in [5]; 10.5% in [6]. For the same molecule, the growth in assay [7] was 128%; in assay [17], 9.37% (active); in assay [8], 17.6%; in assay [18], 5.13% (active); in assay [9], 30.6%; in assay [10], 44.5%. Moreover, the growth in [11] was 42.9%; in assay [12], 61.4%; in assay [13], 135%; in [14], 67.2%; in assay [15], -17.4% (active).
On to `Cc1ccc(Nc2nc3c(s2)C2=CC[C@@H]4[C@H](CC[C@]5(C)C(=O)CC[C@@H]45)[C@@]2(C)CC3)cc1`, for which the growth in assay [1] was 46.3%; in assay [2], 56.7%; in [3], 60%; in assay [4] it was 53.5%; in assay [5] it was 20.1%; in assay [6], 34.3%. The growth in assay [17] is 34%; in assay [8], 7.68% (active); in [18], 12.3%; in assay [19], 12.9%; in assay [9], -15.8% (active); in [10] it was 58.4%. The growth in [11] is 72.4%; in [12], 44.8%; in assay [13], 36.6%; in assay [14], 65%; in assay [15], 16.7%; in assay [16] it was 28.1%.
Consider `COC(=O)N[C@H]1CCc2c(Br)c(OC)c(OC)c(OC)c2-c2ccc(SC)c(=O)cc21`, for which the growth is 29.4% in [1]; 46% in assay [2]; 25.1% in assay [3]; 41.6% in assay [4]; 26.7% in [5]; 13.7% in assay [6]. Further, the growth in assay [17] is -43.7% (active); in [8] it was 3.65% (active); in assay [18], 3.15% (active); in [19] it was -9.73% (active); in [9], -3.46% (active); in assay [10] it was 14.8%. The growth in assay [11] is 35.9%; in [12], 24.7%; in assay [13] it was 33.1%; in assay [14], 9.6% (active); in assay [15] it was -40.5% (active); in assay [16], 1.22% (active).
In the case of `CCCCC1(CCC)C(=O)NC(=S)NC1=O`, the growth was 91.2% in assay [1]; 102% in assay [2]; 85.7% in assay [20]; 118% in assay [4]; 94.8% in assay [5]; 97.2% in assay [6]. In addition, the growth was 129% in assay [7]; 115% in assay [8]; 96.8% in assay [18]; 126% in [19]; 104% in [9]; 128% in assay [10]. In addition, the growth in [11] is 102%; in assay [12] it was 95.9%; in assay [13] it was 109%; in [14] it was 87.9%; in [15], 93.3%; in assay [16], 111%.
For `N#C[Se]Cc1cc(-c2ccccc2)n(-c2ccc(S(N)(=O)=O)cc2)n1`, the growth in [1] was -35.9% (active); in assay [3], 6.49% (active); in [20], -25.6% (active); in assay [4] it was -29.7% (active); in [5], 1.16% (active); in assay [6], 0.316% (active). The growth is -61.4% (active) in [7]; -44.5% (active) in assay [17]; -16.4% (active) in [8]; -28.4% (active) in assay [18]; -32.5% (active) in assay [19]; -33.5% (active) in assay [9]. In addition, the growth in assay [10] is 6.01% (active); in assay [11], -42.6% (active); in [12], 2.52% (active); in assay [13] it was -42.6% (active); in assay [14] it was -35.6% (active); in assay [15], -80.6% (active). Also, in [16], the growth was -17.6% (active).
In the case of `CCCCCCCC[N+](C)(CCCCCCCC)CCCCCCCC`, the growth was -94.1% (active) in assay [1]; -86.5% (active) in assay [3]; -100% (active) in assay [20]; -100% (active) in assay [4]; -93.6% (active) in assay [5]; -98.6% (active) in [6]. Moreover, the growth is -100% (active) in assay [7]; 32% in assay [17]; 85.7% in [8]; 37.4% in [18]; 28.1% in assay [19]; 44.2% in [9]. Also, the growth in assay [10] is -100% (active); in assay [11], -100% (active); in [12], -94.1% (active); in [13], -97.8% (active); in assay [15] it was -100% (active); in [16] it was -66.6% (active).
